esBAF inh: SWI/SNF esBAF complex inhibition; mouse ES cells, Bmi1-luciferase knock-in reporter, 24 h; 100% = twice the neutral-well signal; reporter increase, % at 12.5 µM; 350,000 compounds, 2% hits; AID 602393; in the data active means activation above about 40%;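 further: 0% = median of the plate's neutral control wells and 100% = double that signal; a rise in the Bmi1 reporter signal indicates esBAF inhibition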
Jurkat NFkB inh: lowers PMA/ionomycin-induced NF-kB signal in Jurkat cells | inhibition, % at 4 µM | 330,000 compounds, 0.53% hits | AID 435003 | PMA/ionomycin-induced NF-kB luciferase reporter, luminescence; in the data active means inhibition above about 50%
Gli-Sufu block: blocks Gli-Sufu signaling in a luciferase reporter. Sufu-KO-LIGHT fibroblasts, Gli luciferase reporter luminescence. inhibition, % at 5 µM. 340,000 compounds, 0.74% hits;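 active means inhibition above about 55%, limit read from the data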;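 further: 0% = DMSO-treated cells and 100% = wells with medium but no cells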
SMARCA2 activ: increases SMARCA2 function in MMTV reporter cells | 370,000 compounds, 1% hits | activation, % at 9.1 µM | MG213 cells, MMTV-luciferase reporter, dexamethasone, overnight; in the data active means activation above about 7.8%;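 further: 0% = vehicle wells and 100% = reference activator wells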
697 NFkB inh: inhibitors of the PMA/ionomycin-induced NF-kB reporter in 697 B cells. 697 B-cell NF-kB luciferase reporter, 16 h. 330,000 compounds, 0.33% hits. inhibition, % at 4 µM; in the data active means inhibition above about 35%
Gli-Sufu confirm: confirmation of Gli-SUFU pathway antagonists. shares compounds with Gli-Sufu block. Sufu-KO-LIGHT cells, Gli luciferase reporter, luminescence. inhibition, % at 5 µM. 2,500 compounds, 40% hits. AID 602428;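 active means mean inhibition at 5 µM reaching about 45%, limit read from the data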;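 further: plate controls were DMSO-treated cells for no effect and wells lacking cells for full effect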
Gli cytotox: counter-screen for Gli-SUFU antagonists: cytotoxicity | cytotoxicity, % at 5 µM | AID 651994 | Sufu-KO-LIGHT cells cytotoxicity, ATP luminescence | shares compounds with Gli-Sufu block | 2,500 compounds, 32% hits;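 active means mean cytotoxicity at 5 µM above about 25%, limit read from the data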;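 further: cells exposed to compound overnight for roughly 16 to 18 hours; plate controls were DMSO wells with cells for no effect and medium without cells for full effect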
Wnt3a cs: counter-screen for Gli-SUFU antagonists: Wnt3a reporter inhibition | Wnt-LIGHT cells, Wnt3a-driven luciferase reporter, luminescence | inhibition, % at 6.25 µM | AID 651995 | shares compounds with Gli-Sufu block | 2,500 compounds, 20% hits;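 active means mean inhibition above about 25%, limit read from the data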
An asterisk follows results filed as active; ? = inconclusive; · = not tested or not shown. Rows were chosen to be rich in hits. Some 3.3% of all compounds tested hit in one or more screens of this group.

SMILES	esBAF inh	Jurkat NFkB inh	Gli-Sufu block	SMARCA2 activ	697 NFkB inh	Gli-Sufu confirm	Gli cytotox	Wnt3a cs
COc1cccc(CN(C)C(=O)c2cccc(S(=O)(=O)N3CCN(c4ccccc4)CC3)c2)c1OC	-1	·	23	-5	·	·	·	·
Nc1ccc2nc(Cc3ccccc3)[nH]c2c1	?	-3	19	0	4	·	·	·
Cc1ccc(CNC(=O)c2ccc3c(=O)c(O)c(-c4ccc(C)cc4)[nH]c3c2)cc1	-26	39	66*	0	-14	63*	12	70*
CCN(CC)C(=O)CN(c1cc(Cl)ccc1OC)S(C)(=O)=O	-2	7	51	-2	12	22	13	-5
COc1ccc(F)cc1COc1nc(C)nc2ccccc12	1	-10	61*	-3	6	19	9	11
COc1cc(SC)ccc1C(=O)OCC(=O)NCCNC(=O)COC(=O)c1ccc(SC)cc1OC	-5	-10	-3	0	-24	·	·	·
CCOC(=O)N1CCN(C(=O)c2ccc(CSc3ccc(Cl)cc3)cc2)CC1	·	27	58*	2	13	48*	17	0
COc1ccc(CN(C)C[C@@H]2Oc3c(NS(=O)(=O)c4ccc(Cl)cc4)cccc3C(=O)N([C@@H](C)CO)C[C@@H]2C)cc1	0	·	·	·	·	·	·	·
COc1ccc(C2(c3ccc(OC(C)=O)cc3OC(C)=O)CC(c3ccccc3)NC(=S)N2)cc1 (stereo not given)	·	12	62*	6	16	10	12	-13
C[C@H](CO)N1C[C@H](C)[C@H](CN(C)CC2CC2)Oc2c(NC(=O)c3nc4ccccc4s3)cccc2C1=O	0	·	·	·	·	·	·	·
O=C(NC(Nc1nc2ccc([N+](=O)[O-])cc2s1)(C(F)(F)F)C(F)(F)F)c1cccnc1	·	13	84*	-11	-18	87*	35*	81*
O=C(Cc1ccncc1)NCC[C@H]1CC[C@H](NC(=O)Nc2ccc(F)cc2)[C@@H](CO)O1	1	·	·	·	·	·	·	·
C[C@H](O)C#Cc1cnc2c(c1)C(=O)N([C@@H](C)CO)C[C@H](C)[C@H](CN(C)C(=O)c1ccncc1)O2	2	·	·	·	·	·	·	·
COc1ccc(OC)c(C(=O)NC(CC(N)=O)c2ccc(NCCN3CCOCC3)c([N+](=O)[O-])c2)c1 (stereo not given)	2	-25	94*	0	-12	11	9	-23
CC[n+]1c(/C=C/Nc2ccccc2)sc2ccccc21	-21	-5	68*	-4	16	81*	37*	30*
O=C(c1cc(COc2ccc3ncccc3c2)on1)N1CCCC(O)C1 (stereo not given)	12	7	29	-1	1	·	·	·
CS(=O)(=O)N(CC(=O)N1CCCCC1)c1ccc2c(c1)OCO2	-6	-4	-7	5	8	·	·	·
CN(C)C(=O)CCc1ccc2c3c([nH]c2c1)[C@]1(C)[C@@H](C(=O)N2CCOCC2)C[C@H](CC(=O)NC(C)(C)C)C(=O)N1CC3	-5	·	-5	-2	-2	·	·	·
N#C/C(=C\c1ccc(-c2ccc([N+](=O)[O-])cc2)o1)C(=O)Nc1nc(-c2cccs2)cs1	·	-11	70*	0	9	80*	21	44*
CC(C)Cc1cc(C(=O)Nc2ccc3c(c2)OCO3)no1	33	-99	-22	1	-1	·	·	·
CN(C)c1ccc(C(=O)N2CCNC(=O)C2CC(=O)Nc2ccc(F)cc2)cc1 (stereo not given)	1	13	95*	1	4	17	3	-6
COc1cccc(CN(C)C(=O)c2cccc(S(=O)(=O)N3CCN(c4ccc(F)cc4)CC3)c2)c1OC	-19	14	51	-6	-44	50*	33*	-12
CC(C)CC(=O)NC(NCC1CCCO1)C(Cl)(Cl)Cl (stereo not given)	-2	-17	88*	-1	10	8	9	-10
CCOc1ccc(C2=Nn3cnnc3SC2)cc1	-6	9	99*	0	4	14	20	27*
CCOC(=O)CSc1nc2cc3c(cc2cc1C)OCO3	5	-4	-1	-4	1	·	·	·
O=C(N[C@@H]1C=C[C@@H](CC(=O)N2CCc3ccccc3C2)O[C@H]1CO)C1CC1	1	·	·	·	·	·	·	·
CCOCCCn1c(=NC(C)=O)c(C#N)cc2c(=O)n3ccccc3nc21	·	10	-6	-4	-5	·	·	·

Compound activity from PubChem.
